{"source": "ChEMBL document CHEMBL3988442", "about": "“University of Dundee, Small-Polar-MMV Screening Library” (2021)"}
{"target": "AMP-activated protein kinase, AMPK (Homo sapiens) (UniProt P54646+O43741+P54619+Q9UGJ0+Q9Y478+Q13131+Q9UGI9)", "assay": "AMP-dependent Kinase enzyme assay. An in vitro enzyme assay that detects ADP turnover that is directly proportional to AMPK activity. This uses naive AMPK that is activated during the assay with MK-8722", "assay_type": "functional", "set-up": "scale not given: direction of the effect not stated beside the values", "conditions": "30 µM", "units": {"Percent Effect": "%"}}
{"smiles": "COc1ccc(CCN2CCCC(n3cncn3)C2)cc1", "note": "(centres undefined)", "Percent Effect": 0.286}
{"smiles": "CC(C)c1noc(C(C)N2CCC(c3nc4ccccc4o3)CC2)n1", "note": "(centres undefined)", "Percent Effect": 0.506}
{"smiles": "Cc1cc(NC(=O)NCCO)nn1-c1ccc(Cl)cc1Cl", "Percent Effect": -2.67}
{"smiles": "O=C(CCC(=O)N1CCNC(=O)C1c1cccc(F)c1)NC1CCCC1", "note": "(centres undefined)", "Percent Effect": -9.49}
{"smiles": "CC(NC(=O)NC1CCN(Cc2ccncc2)CC1)c1cccc(F)c1", "note": "(centres undefined)", "Percent Effect": 1.09}
{"smiles": "CN(C1CCCCC1)S(=O)(=O)NCC1Cc2ccccc2O1", "note": "(centres undefined)", "Percent Effect": -9.03}
{"smiles": "CC(=O)N1CCCC(C(=O)NCCc2ccc(F)c(Br)c2)C1", "note": "(centres undefined)", "Percent Effect": 9.28}
{"smiles": "Cn1cc(CN2CCOC(c3cccc(-c4cncnc4)n3)C2)cn1", "note": "(centres undefined)", "Percent Effect": 11.3}
{"smiles": "Cc1noc(C)c1CCCNC(=O)Nc1ccc2c(c1)CC(=O)N2", "Percent Effect": 33.6}
{"smiles": "CC(C)(C)c1nc(CN2CCCC2c2nnc3ccccn23)no1", "note": "(centres undefined)", "Percent Effect": 6.67}
{"smiles": "O=C(Cn1ccc2ncccc2c1=O)N1CCSCC1", "Percent Effect": -4.34}
{"smiles": "O=C(CN1CC(c2ccccc2)CC1=O)N1CCC(c2ncc[nH]2)CC1", "note": "(centres undefined)", "Percent Effect": 2.5}
{"smiles": "CNC(=O)c1cccnc1NCc1ccc(Cn2ccnc2)cc1", "Percent Effect": -1.78}
{"smiles": "NCc1ccnc(Oc2ccc(F)cc2)c1", "Percent Effect": 14.1}
{"smiles": "CCN(C)C[C@@H]1CN(C(=O)c2cc(-c3ccc(F)cc3)n[nH]2)C[C@@H]1CO", "Percent Effect": 9.6}
{"smiles": "Cc1cc(C)cc(NCCC(=O)NCc2cccnc2N(C)C)c1", "Percent Effect": -2.62}
{"smiles": "COCCN(C)Cc1cc(Cl)ccc1OCC(O)CN1CCCCCC1", "note": "(centres undefined)", "Percent Effect": -8.12}
{"smiles": "COCCn1ccnc1C1CCN(C(=O)CSc2nnc(C)o2)CC1", "Percent Effect": -0.22}
{"smiles": "CCOC(=O)N(C)C1CCN(Cc2cnc3ccccn23)CC1", "Percent Effect": 0.795}
{"smiles": "CCOCCC(=O)N(CCC#N)c1ccc(C)c(C)c1", "Percent Effect": -0.0952}
{"smiles": "CSc1nccc(N2CCC(NCc3ccc4nsnc4c3)CC2)n1", "Percent Effect": 2.27}
{"smiles": "CC(C)O[C@H]1CN(C(=O)CCN2CCCCO2)C[C@@H]1O", "Percent Effect": -7.14}
{"smiles": "CCC[C@H]1CN(Cc2cc(C#N)n(C)c2C)C[C@@H]1NS(=O)(=O)CC", "Percent Effect": -157}
{"smiles": "CC(C)Cc1noc(CN(C)C2CCCC2)n1", "Percent Effect": 10.7}
{"smiles": "COc1cc2c(cc1OC)CN(C(=O)NCC1CCCO1)CC2", "note": "(centres undefined)", "Percent Effect": -8.87}
{"smiles": "Cc1cc(C)nc(N2CC[C@H](Oc3ccccc3F)[C@@H](O)CC2)n1", "Percent Effect": 21.5}
{"smiles": "COc1ccsc1C(=O)NC1CCN(c2cccc(F)c2)CC1", "Percent Effect": -1.16}
{"smiles": "Cc1cc(N2CCCC2)nc(CNS(=O)(=O)Cc2ccccc2)n1", "Percent Effect": 5.01}
{"smiles": "CCOC(=O)C1(O)CCN(C(=O)Nc2cccc(F)c2)CC1", "Percent Effect": -1.01}
{"smiles": "CC1(C)CC(C(=O)N2CCC3(CCC(=O)N(C4CC4)C3)CC2)CCO1", "note": "(centres undefined)", "Percent Effect": -0.458}
{"smiles": "CCN(Cc1cn(CC2CCNCC2)nn1)CC1CCCO1", "note": "(centres undefined)", "Percent Effect": 4.72}
{"smiles": "O=C(CCc1nnc(-c2ccsc2)o1)NCC1CCN(C2CC2)C1", "note": "(centres undefined)", "Percent Effect": 4.06}
{"smiles": "COCCN(Cc1cnn(C)c1)c1nc2c(s1)c(C)nn2C", "Percent Effect": -0.701}
{"smiles": "CN(Cc1ccc(OCC(=O)N2CCOCC2)cc1)S(C)(=O)=O", "Percent Effect": -30.8}
{"smiles": "CC(C)CNC(=O)c1sccc1-n1cnnn1", "Percent Effect": 10.8}
{"smiles": "CN(CC(=O)NCC1CCCCC1)S(=O)(=O)c1cccnc1", "Percent Effect": -4.46}
{"smiles": "CNc1nc(C(=O)N2CCCC(COc3ccc(F)cc3)C2)cs1", "note": "(centres undefined)", "Percent Effect": 63.7}
{"smiles": "CNc1ncc(C(=O)N2CCCC(CO)(CCCOC)C2)cn1", "note": "(centres undefined)", "Percent Effect": 5.91}
{"smiles": "O=S(=O)(NC1CCOC1)c1ccc(C(F)(F)F)nc1", "note": "(centres undefined)", "Percent Effect": 6.19}
